GDH-TPI inh: GDH-TPI coupling enzyme inhibitors, primary screen, artefact control for M. tuberculosis FBA inhibitor project, biochemical, absorbance, full deck; inhibition, % at 4.8 µM; 360,000 tested, 1.2% active; GDH-TPI coupled enzyme counterscreen, NADH absorbance;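 also: 0% = DMSO wells and 100% = wells lacking the enzyme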
Mtb FBA inh: Mtb FBA enzyme inhibitors, primary screen, biochemical, fluorescence, strain H37Rv; 360,000 tested, 2.3% active; AID 588726, 2011; purified M. tuberculosis FBA, fluorescence read-out; Fructose-bisphosphate aldolase (Mycobacterium tuberculosis (strain ATCC 25618 / H37Rv)), …; inhibition, % at 1 µM; in the data active = inhibition above about 27%;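 also: 0% = vehicle and 100% = reference inhibitor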
Target sequence (P9WQA3 whole entry, looked up): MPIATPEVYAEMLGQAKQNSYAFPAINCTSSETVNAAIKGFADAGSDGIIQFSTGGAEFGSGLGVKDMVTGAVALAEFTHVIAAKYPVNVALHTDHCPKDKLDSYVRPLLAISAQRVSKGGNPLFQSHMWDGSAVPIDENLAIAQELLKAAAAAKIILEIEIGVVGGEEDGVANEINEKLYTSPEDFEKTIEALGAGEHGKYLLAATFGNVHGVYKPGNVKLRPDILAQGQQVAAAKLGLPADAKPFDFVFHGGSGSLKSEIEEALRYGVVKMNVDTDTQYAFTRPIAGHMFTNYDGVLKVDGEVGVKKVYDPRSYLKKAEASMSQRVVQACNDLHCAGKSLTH
RecA intein inh: Mtb RecA intein splicing inhibitors, primary screen, biochemical, fluorescence, HTS | Protein RecA (Mycobacterium tuberculosis (strain ATCC 25618 / H37Rv)), P9WHJ3 | cell-free RecA intein splicing | inhibition, % (no concentration beside the values) | 290,000 tested, 0.75% active | AID 2221, 2009; in the data active = inhibition above about 30%;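 also: 0% = vehicle wells and 100% = reference inhibitor control wells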
VHR inh abs: VHR1 phosphatase inhibitors, primary screen, biochemical, absorbance, uHTS; AID 1654, 2009; inhibition, % at 13.3 µM; 290,000 tested, 0.52% active; Dual specificity protein phosphatase 3 (Homo sapiens), P51452; recombinant VHR phosphatase, pNPP absorbance; in the data active = inhibition above about 50%
Target sequence (P51452 whole entry, looked up): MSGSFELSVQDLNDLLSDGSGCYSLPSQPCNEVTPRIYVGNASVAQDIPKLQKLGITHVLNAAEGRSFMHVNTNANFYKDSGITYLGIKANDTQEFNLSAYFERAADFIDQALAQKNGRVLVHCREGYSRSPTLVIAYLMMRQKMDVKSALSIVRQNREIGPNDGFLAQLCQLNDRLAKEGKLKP
CCHF vOTU inh-1: CCHFV vOTU protease inhibitors, primary screen, biochemical, Pep-AMC substrate, fluorescence | inhibition, % at 11.5 µM | AID 651958, 2012 | 370,000 tested, 0.55% active; also: 0% = vehicle wells with enzyme and 100% = no enzyme wells
SARS 3CLpro inh: SARS-CoV 3CLpro protease inhibitors, primary screen, biochemical, quenched FRET; AID 1706, 2009; inhibition, % at 6 µM; 290,000 tested, 0.14% active; Replicase polyprotein 1ab (Severe acute respiratory syndrome coronavirus), P0C6X7; recombinant SARS-CoV 3CLpro, quenched FRET peptide cleavage; in the data active = inhibition above about 12%
CCHF vOTU inh-2: CCHFV vOTU protease inhibitors, confirmation, biochemical, Pep-AMC substrate, fluorescence; shares compounds with CCHF vOTU inh-1; Recombinant CCHFV vOTU; inhibition, % at 11.5 µM; 1,900 tested, 17% active; AID 686976, 2013
* marks the source's active call; other numbers are inactive results; x = no result given. Sampled rows, rich in hits. Any-hit rate of the full collection: about 4.7%. Rule as the data show it, unless noted: active = inhibition above about 30%; inactive = the rest.

SMILES	GDH-TPI inh	Mtb FBA inh	RecA intein inh	VHR inh abs	CCHF vOTU inh-1	SARS 3CLpro inh	CCHF vOTU inh-2
CN1CCN(NC(=O)c2cc(-c3ccccn3)nc3ccccc23)CC1	6.8	1.9	0.2	6.3	-1.4	4.5	x
COc1ccccc1/C=C/C=N/NC(=O)c1cnccn1	19.4	2.4	0.1	33.9	30.2*	2.2	-2.8
Nc1c(C(=O)Nc2ccccc2)sc2nc(-c3cccnc3)ccc12	x	x	-1.9	15.0	-3.7	0.4	x
CCC(=O)OC1CCC2C3CCC4CC(=O)C=CC4(C)C3CCC12C (configuration not stated)	-0.5	-1.9	x	x	30.2*	x	10.1
CCN(CC)c1cc(Cl)c2nonc2c1N	-2.6	-1.2	2.6	13.1	-0.7	1.8	x
Cn1c2ccccc2c2ncn(Cc3ccc(F)cc3)c(=O)c21	2.6	15.6	-1.0	6.1	-6.3	-3.8	x
O=C(O)COc1c(-c2ccccc2)oc2ccccc2c1=O	9.6	1.8	-4.3	14.6	7.6	1.5	x
CCOC(=O)Nc1ccc(C(=O)Oc2ccccc2)c(O)c1	4.2	2.7	0.4	22.8	-6.8	-6.9	x
C[C@H]1Cn2cnc(C(=O)N(C)Cc3ccccc3)c2C(=O)N1	x	x	x	x	0.3	x	x
CC(=O)COc1nc2c(c(-c3ccco3)c1C#N)CCc1ccccc1-2	x	x	-0.9	23.9	x	0.7	x
CCOC(=O)c1nc(C)n(-c2ccc([N+](=O)[O-])cc2)n1	1.3	-0.1	-1.6	1.1	-7.1	-1.6	x
Cc1ccc(/C=N/n2c(-c3ccccc3)n[nH]c2=S)cc1	-0.7	-1.4	0.1	-0.5	9.4	1.3	x
CCN(CC(=O)Nc1c(F)cccc1F)C(=O)C1CC(=O)N(CCc2ccc(OC)c(OC)c2)C1 (configuration not stated)	-2.2	-0.2	x	x	-11.7	x	x
O=C(O)CN1C(=O)/C(=C\c2ccccc2OCc2ccc(F)cc2)SC1=S	6.6	-0.7	8.3	-6.7	35.1*	5.3	6.9
O=C(Nc1cccc(-c2nc3ncccc3o2)c1)c1ccccc1	-7.7	-0.2	1.1	-15.2	-9.8	0.6	x
CCCCCCn1c(=O)n2n(c1=O)C[C@]1(OC(=O)NCC3CCCCC3)CN(S(=O)(=O)c3ccc(C)cc3)C[C@]1(O)C2	4.7	-1.3	x	x	32.5*	x	7.8
O=C(O)c1ccc(CNC(=O)C2CCN(S(=O)(=O)c3ccc4c(c3)OCCO4)CC2)cc1	0.9	3.1	x	x	-5.6	x	x
CCN(CC)CCCNC1=C(Cl)C(=O)c2ccccc2C1=O	3.7	-5.5	13.9	24.8	55.9*	-3.0	56.2*
COc1ccc(N2C(=O)[C@@H]3[C@H](C2=O)[C@H]2c4ccccc4C=CN2[C@@H]3C(C)=O)cc1	8.7	1.2	11.2	-14.2	92.0*	3.4	92.0*
O=C(c1cn(-c2ccccc2)nc1-c1ccc(Br)cc1)N1CCOCC1	8.0	-0.4	1.7	-8.4	0.3	0.8	x
CCOC(=O)c1c2c(n(Cc3ccccc3)c1C)C(=O)C(=O)c1ccccc1-2	0.0	-3.6	x	x	102.3*	x	102.2*
COc1cc(C=Nn2c(-c3cc(-c4ccccc4)n[nH]3)n[nH]c2=S)ccc1OC(C)=O	x	x	x	x	30.2*	x	-12.0
O=Cc1cccc(Oc2ncccn2)c1	-1.2	-2.6	-3.2	15.2	-10.9	0.2	x
Cc1ccc([C@H]2C(C(=O)O)=CC[C@@H](c3ccc(C(C)C)cc3)N2S(=O)(=O)c2ccc(C)cc2)cc1	18.8	2.9	x	x	37.5*	x	19.3
Cc1ccccc1NC(=O)Cc1nc(COC(=O)c2cc([N+](=O)[O-])ccc2NCCO)cs1	18.9	-2.9	-0.6	x	30.2*	x	-2.9
SMILES	GDH-TPI inh	Mtb FBA inh	RecA intein inh	VHR inh abs	CCHF vOTU inh-1	SARS 3CLpro inh	CCHF vOTU inh-2
N=C1/C(=C/c2coc3ccccc3c2=O)C(=O)N=C2SC(c3ccco3)=NN12	7.8	-1.5	0.5	9.3	x	-1.5	x
O=C1Nc2ccccc2Nc2ccc([N+](=O)[O-])cc21	12.4	-0.9	2.6	8.8	37.5*	6.5	27.3
CCCCOc1ccc(S(=O)(=O)NC(=O)C2(C)CCN2C(=O)Cc2cccs2)cc1 (configuration not stated)	0.4	3.8	x	x	28.3	x	x
Cc1ccccc1N=C1c2ccccc2C(=O)C1[N+](=O)[O-] (configuration not stated)	10.4	-1.3	0.8	20.4	33.8*	-1.0	7.1
CC(C)c1cc(CNC(=O)CC2C(=O)NCCN2CC2CCCCC2)on1 (configuration not stated)	-3.8	1.6	1.1	-8.2	5.9	-2.4	x
COc1ccc(OC)c(CN2C(=O)CSCC2(C)C(=O)NC(C)C)c1 (configuration not stated)	x	x	x	x	-3.5	x	x
O=C(CN1C(=O)N/C(=C\c2ccccc2OCc2ccc(C(=O)O)cc2)C1=O)Nc1ccc(F)cc1	16.4	0.2	2.3	-4.2	31.7*	8.8	-12.1
Nc1ccc2c(c1)Cc1cc(N)c(Cl)cc1-2	17.9	3.4	x	x	30.6*	x	-9.2
COc1ccccc1Cn1c(=S)[nH]c2ccc(F)cc2c1=O	3.0	0.1	0.6	22.5	-8.0	1.9	x
c1ccc(-c2ccnc3ncnn23)nc1	6.0	3.1	1.3	2.0	1.3	2.1	x
CN(CC(=O)Nc1ccccc1Cl)CC(=O)N(C)c1c(N)n(Cc2ccccc2)c(=O)[nH]c1=O	4.3	1.3	x	x	1.7	x	x
O=C(N/N=C/c1cccc(Br)c1)c1ccc(Cn2cc(Br)cn2)o1	6.3	-0.4	1.8	2.6	-10.9	-5.3	x
CCOC(=O)c1c(C)oc2c1c(C=NCC1CCCO1)c(O)c1ccccc12 (configuration not stated)	7.5	-1.2	20.9	50.8*	35.4*	4.7	53.3*
CCN(CC(=O)NCc1cccs1)C(=O)/C=C/c1ccc(OC)cc1OC	21.8	-0.2	0.4	x	-8.2	x	x
O=C1N/C(=N/Nc2ccccc2)S/C1=C\c1ccccc1	29.4	1.5	11.2	9.7	32.1*	-3.9	9.4
C=CCn1c2ccccc2c2nnc(SCCCn3c(=O)[nH]c4ccccc43)nc21	0.9	1.1	x	3.6	30.9*	1.9	-4.1
O=C1Nc2ccccc2N=C(c2ccc3c(c2)OCO3)C1N(C(=O)c1ccc2ccccc2c1)C1CC1 (configuration not stated)	x	3.7	x	x	32.0*	x	-4.8

Screening data deposited in PubChem BioAssay by several laboratories.
